36 compounds from ChEMBL document CHEMBL1157539, “Thousands of chemical starting points for antimalarial lead identification” (Nature, 2010) can be followed below.

The term Inhibition denotes the change of the read-out against control, counted positive when it falls. Read a high Inhibition as a strong effect.

The test relates to HepG2. The test can be described thus: GSK_TCMDC: Percent inhibition of human HepG2 cell line. Test compounds present at 10uM. Format: functional.
Compound `Cc1[nH]c(C)c(-c2ccc(Oc3ccc(Cl)cc3)cc2)c(=O)c1Br` came in with an Inhibition of 12%.

The compound `CN1CCN(c2cc3c(Nc4ccc5c(cnn5Cc5ccccc5)c4)ncnc3cn2)CC1` registered an Inhibition of 9%.

`CC(C)CNCc1cccc(-c2ccc(CN(CCCN3CCN(C)CC3)C(=O)/C=C/c3ccccc3)cc2)c1.O=C(O)C(F)(F)F`: the Inhibition is 48%.

Compound `O=C(Nc1ccccc1)NC1CCN(CCC2(c3ccc(Cl)c(Cl)c3)COCN(C(=O)c3ccccc3)C2)C1` (stereo unspecified) showed an Inhibition of 23%. In the case of `Cc1cc(C(=O)NC2CCN(Cc3ccccc3)CC2)ccc1-c1nc2cc(Cl)c(Cl)cc2[nH]1` it was 7%; in that of `Cc1ccc(-c2cc(C(=O)Nc3ccc(S(=O)(=O)N4CCOCC4)cc3)[nH]n2)c(O)c1C`, 18%; in that of `CC1(C)CCC(C)(C)c2c1ccc(C1CCN(CCCCNC(=O)c3ccc(-c4ccc(Cl)cc4)cc3)CC1)c2O`, 100%.

The compound `O=C(c1cccc(-c2noc(C(F)(F)F)n2)c1)N1CCN(C(=O)c2ccc3cc[nH]c3c2)CC1` yielded an Inhibition of 15%.

The compound `CCCN1CCN(CCNC(=O)c2cccc(Nc3nccc(Nc4ccc(Oc5ccccc5)cc4)n3)c2)CC1` registered an Inhibition of 56%. In the case of `O=C(Nc1cccnc1)c1cc(-c2cccnc2)nc2ccc(Cl)cc12` it was 45%.

Consider `C=Cc1c(C2CCN(CCCCNC(=O)c3ccc(-c4ccc(C#N)cc4)cc3)CC2)ccc2c1CCCC2`, for which the Inhibition worked out at 75%. `C[C@H](Cc1ccc(OCCCCCCOc2ccc(C[C@@H](C)N[C@H](C)c3ccccc3)cc2)cc1)NC[C@H](O)c1cccc(Cl)c1.Cl` returned an Inhibition of 99%. In the case of `COCCN(C)CCCOc1cc2c(cc1OC)ncn2-c1cc(OCc2ccccc2C(F)(F)F)c(C(N)=O)s1.Cl`, the Inhibition is listed as 24%. In the case of `COc1cc(Nc2ccnc3cc(-c4ccccn4)ccc23)cc(OC)c1OC.Cl`, the Inhibition is recorded as 0%.

In the case of `CN1CCN(CCCCCNc2c3ccccc3nc3ccccc23)CC1.Cl`, the Inhibition stood at 57%. Under `O=C(Nc1ccccc1)N(Cc1cccc(-c2ccc(CNCCc3ccccc3)cc2)c1)C1CCN(Cc2ccccc2)CC1.O=C(O)C(F)(F)F` stands 100%. Under `CCc1ccc(CN2CCC(NC(=O)c3ccc(-c4ccccc4F)s3)CC2)cc1.O=C(O)C(F)(F)F` stands 35%. In the case of `CCN(CC)CCNc1ccnc2c3ccccc3n(C)c12` it was 14%; in that of `COc1ccc(NC(=O)[C@H](Cc2ccccc2)Nc2nc(NCCN3CCCC3)ncc2C)cc1.O=C(O)C(F)(F)F`, 26%; in that of `COc1cc(CC2c3cc(O)c(Cl)cc3CCN2C)c(OC)cc1C.Cl` (stereo unspecified), 10%.

`CC(CN1CCN(C)CC1)C(=O)Nc1cccc(-c2ccc(-c3nc4cc(C(F)(F)F)ccc4[nH]3)cc2)c1` (stereo unspecified) yielded an Inhibition of 11%.

The compound `Cn1c(N)cc(-c2ccc(Br)cc2)c2c(=O)nc(N)nc1-2` displayed an Inhibition of 5%. `CN(C)Cc1ccc(-c2ccc(NC(=O)c3ccc4c(=O)n(Cc5ccccc5)cnc4c3)cc2)cc1` yielded an Inhibition of 94%. In the case of `COCCNCc1cccc(-c2ccc3c(Nc4ccc(F)cc4Cl)ccnc3c2)c1` it was 8%. In the case of `COc1ccc(-c2cnc3ccc(NCCCO)nn23)cc1OC` it was 9%; in that of `CN1CCN(CCCN(Cc2csc(-c3ccc(CNCc4ccccc4)cc3)n2)C(=O)Nc2cccc(Cl)c2)CC1.O=C(O)C(F)(F)F`, 32%; in that of `CCN(CC)CCNC(=O)/C(=C/C=C/c1cc2cc(Cl)c(Cl)cc2[nH]1)OC`, 30%.

Take `COc1cc(NC(=O)C(c2ccc(Cl)cc2)C(C)C)cc(OC)c1OC` (stereo unspecified): the Inhibition is 10%.

`COc1c(C2CCN(CCCCNC(=O)c3cccc(-c4ccc(C(F)(F)F)cc4)c3)CC2)ccc2c1CCCC2` gave an Inhibition of 50%.

As for `CCOC(=O)C1=C(C)N=c2sc(=Cc3cc(Cl)ccc3O)c(=O)n2C1c1ccc2c(c1)OCO2` (stereo unspecified), the Inhibition was 0%. Under `CCNc1cc(C(=O)N[C@@H](Cc2ccccc2)[C@H](O)CN[C@@H]2CCc3ccccc32)cc(N2CCCCS2(=O)=O)c1` stands 0%; under `CNCCNCc1cccc(-c2ccc(-c3nc4cccc(C)c4[nH]3)s2)c1.O=C(O)C(F)(F)F`, 10%; under `CC(CCc1ccccc1)NCC(O)c1ccc2c3c(cccc13)S(=O)(=O)N2C.Cl` (stereo unspecified), 16%. For the compound `Cc1ccc(C(=O)N2CCN(Cc3nccs3)CC2)cc1`, the Inhibition was determined as 0%.

`O=C(/C=C/c1cc(C(F)(F)F)ccc1F)NCCCCCN1CCC(c2c[nH]c3ccccc23)CC1` returned an Inhibition of 39%. Consider `O=C(Nc1ccc(OC2CCN(Cc3ccccc3)C2)c(Cl)c1)c1ccsc1.O=C(O)C(F)(F)F` (stereo unspecified), for which the Inhibition is 12%.
